Tests used:
Test in all cases: DAPPL (digital affinity profiling via proximity ligation, sequencing); 10 mM Tris-HCl pH 7.5, 50 mM NaCl, 1 mM DTT, 4% glycerol, room temperature, 30 min; GST-TFs on glutathione beads, 16-mer random dsDNA library, 0.1% formaldehyde crosslink after washing; high values mean tight binding
Details in all cases: protein: recombinant; tags: N-terminal GST; dsDNA, one strand shown
ERF = biological target: T1, ERF (Homo sapiens, UniProt P50548 1-548)
T1 sequence: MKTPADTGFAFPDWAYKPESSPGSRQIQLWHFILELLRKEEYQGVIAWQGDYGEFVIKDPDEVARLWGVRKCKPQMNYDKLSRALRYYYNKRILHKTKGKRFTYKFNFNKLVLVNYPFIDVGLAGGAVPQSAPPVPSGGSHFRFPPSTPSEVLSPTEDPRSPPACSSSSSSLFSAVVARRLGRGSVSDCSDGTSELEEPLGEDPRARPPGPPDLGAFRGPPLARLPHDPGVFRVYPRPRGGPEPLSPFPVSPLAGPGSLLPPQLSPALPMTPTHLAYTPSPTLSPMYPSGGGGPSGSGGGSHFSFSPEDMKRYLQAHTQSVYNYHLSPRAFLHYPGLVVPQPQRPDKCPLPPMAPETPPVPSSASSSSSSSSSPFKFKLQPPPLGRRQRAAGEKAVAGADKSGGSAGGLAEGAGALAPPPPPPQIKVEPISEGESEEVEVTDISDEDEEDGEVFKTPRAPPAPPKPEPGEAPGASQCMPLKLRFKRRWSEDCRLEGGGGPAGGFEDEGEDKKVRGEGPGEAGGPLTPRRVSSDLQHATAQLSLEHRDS
Method in brief: (§1)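 Binding signal is given per hexamer as its read frequency for a factor divided by its frequency in the tag-only sample. GST-fused human transcription factors were expressed in yeast, captured on glutathione beads, barcoded with DNA and pooled with that sample, then incubated with 200 nmole of a 16-mer random double-stranded DNA library in Tris/NaCl/DTT/glycerol buffer for 30 min at room temperature. The pools were then washed, crosslinked, proximity-ligated, amplified by PCR and sequenced on an Illumina NextSeq500.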

ETV3L = biological target: T2, ETV3L (Homo sapiens, UniProt Q6ZN32 1-361)
T2 sequence: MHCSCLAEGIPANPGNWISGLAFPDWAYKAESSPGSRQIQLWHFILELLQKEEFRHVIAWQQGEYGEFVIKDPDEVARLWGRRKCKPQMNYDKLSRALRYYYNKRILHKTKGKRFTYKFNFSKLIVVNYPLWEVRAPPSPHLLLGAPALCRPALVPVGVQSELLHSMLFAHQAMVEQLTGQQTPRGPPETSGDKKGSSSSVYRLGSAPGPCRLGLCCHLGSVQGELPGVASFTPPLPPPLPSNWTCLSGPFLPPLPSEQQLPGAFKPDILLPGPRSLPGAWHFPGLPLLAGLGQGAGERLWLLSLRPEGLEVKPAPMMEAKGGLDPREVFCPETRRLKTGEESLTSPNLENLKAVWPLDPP
Method in brief: as §1

ETS2 = biological target: T3, ETS2 (Homo sapiens, UniProt P15036 1-469)
T3 sequence: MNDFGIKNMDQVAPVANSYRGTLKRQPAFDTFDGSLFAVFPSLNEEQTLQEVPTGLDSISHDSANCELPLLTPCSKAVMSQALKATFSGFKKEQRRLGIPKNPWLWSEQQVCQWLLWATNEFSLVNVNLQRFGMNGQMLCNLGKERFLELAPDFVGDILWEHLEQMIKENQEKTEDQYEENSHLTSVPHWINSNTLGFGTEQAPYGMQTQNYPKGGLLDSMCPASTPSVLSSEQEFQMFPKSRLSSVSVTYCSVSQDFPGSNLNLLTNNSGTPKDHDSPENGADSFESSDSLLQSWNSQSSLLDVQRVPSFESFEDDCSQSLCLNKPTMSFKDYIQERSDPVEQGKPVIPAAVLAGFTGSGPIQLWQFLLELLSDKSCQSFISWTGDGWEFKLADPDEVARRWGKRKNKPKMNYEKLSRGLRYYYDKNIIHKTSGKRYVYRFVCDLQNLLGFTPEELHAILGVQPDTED
Method in brief: as §1

SPDEF = biological target: T4, SPDEF (Homo sapiens, UniProt O95238 1-335)
T4 sequence: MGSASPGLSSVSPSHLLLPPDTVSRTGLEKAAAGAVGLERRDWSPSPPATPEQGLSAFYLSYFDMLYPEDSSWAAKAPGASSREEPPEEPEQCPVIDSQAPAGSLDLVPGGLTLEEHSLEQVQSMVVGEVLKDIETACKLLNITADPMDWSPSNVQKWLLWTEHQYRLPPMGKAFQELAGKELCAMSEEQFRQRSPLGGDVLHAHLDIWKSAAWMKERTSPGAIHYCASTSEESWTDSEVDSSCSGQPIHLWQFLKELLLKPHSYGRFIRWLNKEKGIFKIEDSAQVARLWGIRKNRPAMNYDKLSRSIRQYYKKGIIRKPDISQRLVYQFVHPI
Method in brief: as §1

ETV7 = biological target: T5, ETV7 (Homo sapiens, UniProt Q9Y603 1-341)
T5 sequence: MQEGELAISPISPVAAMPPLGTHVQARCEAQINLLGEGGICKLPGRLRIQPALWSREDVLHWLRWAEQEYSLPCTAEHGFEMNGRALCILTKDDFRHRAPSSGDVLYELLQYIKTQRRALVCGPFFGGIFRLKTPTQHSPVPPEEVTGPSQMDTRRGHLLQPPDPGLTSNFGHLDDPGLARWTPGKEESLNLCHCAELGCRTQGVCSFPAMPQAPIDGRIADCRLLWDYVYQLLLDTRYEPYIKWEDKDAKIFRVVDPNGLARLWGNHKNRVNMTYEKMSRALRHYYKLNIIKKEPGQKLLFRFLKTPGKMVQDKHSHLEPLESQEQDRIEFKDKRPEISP
Method in brief: as §1

ELF5 = biological target: T6, ELF5 (Homo sapiens, UniProt Q9UKW6-2 1-255)
T6 sequence: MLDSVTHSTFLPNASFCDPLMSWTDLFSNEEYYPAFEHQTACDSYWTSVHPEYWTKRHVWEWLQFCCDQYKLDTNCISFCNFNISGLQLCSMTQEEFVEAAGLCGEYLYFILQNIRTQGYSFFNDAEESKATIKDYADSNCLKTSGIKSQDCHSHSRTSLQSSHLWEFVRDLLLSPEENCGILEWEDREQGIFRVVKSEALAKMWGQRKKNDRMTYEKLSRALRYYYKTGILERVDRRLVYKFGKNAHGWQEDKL
Method in brief: as §1

ETV3 = biological target: T7, ETV3 (Homo sapiens, UniProt P41162-2 1-143)
T7 sequence: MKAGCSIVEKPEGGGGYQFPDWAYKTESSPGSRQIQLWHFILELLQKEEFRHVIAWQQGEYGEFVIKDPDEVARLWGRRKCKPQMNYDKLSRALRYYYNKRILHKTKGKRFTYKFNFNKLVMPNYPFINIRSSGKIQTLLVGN
Method in brief: as §1

ETV6 = ETV6 (Homo sapiens, UniProt P41212 1-452)
ETV6, sequence (P41212 whole entry): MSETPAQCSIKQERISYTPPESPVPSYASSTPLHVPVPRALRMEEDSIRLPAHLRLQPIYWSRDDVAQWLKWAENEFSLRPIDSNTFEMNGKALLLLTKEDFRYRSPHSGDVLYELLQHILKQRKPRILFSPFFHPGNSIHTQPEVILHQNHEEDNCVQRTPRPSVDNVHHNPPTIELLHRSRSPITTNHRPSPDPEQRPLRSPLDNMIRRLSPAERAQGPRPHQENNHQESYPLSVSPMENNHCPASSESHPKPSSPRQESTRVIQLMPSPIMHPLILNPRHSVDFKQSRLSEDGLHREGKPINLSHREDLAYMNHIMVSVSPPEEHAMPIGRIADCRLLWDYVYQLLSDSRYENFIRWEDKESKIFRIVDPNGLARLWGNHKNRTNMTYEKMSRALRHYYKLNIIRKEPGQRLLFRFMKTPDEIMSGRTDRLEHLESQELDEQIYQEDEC
Method in brief: as §1

Sequence	binding signal (ERF)	binding signal (ETV3L)	binding signal (ETS2)	binding signal (SPDEF)	binding signal (ETV7)	binding signal (ELF5)	binding signal (ETV3)	binding signal (ETV6)
CGTCAC	1.15 fold enrichment (6-mer frequency, TF over GST control)	1.15 fold enrichment (6-mer frequency, TF over GST control)	1.27 fold enrichment (6-mer frequency, TF over GST control)	1.21 fold enrichment (6-mer frequency, TF over GST control)	1.13 fold enrichment (6-mer frequency, TF over GST control)	1.16 fold enrichment (6-mer frequency, TF over GST control)	1.11 fold enrichment (6-mer frequency, TF over GST control)	1.24 fold enrichment (6-mer frequency, TF over GST control)
ACAGGA	1.03 fold enrichment (6-mer frequency, TF over GST control)	1.11 fold enrichment (6-mer frequency, TF over GST control)	1.16 fold enrichment (6-mer frequency, TF over GST control)	1.37 fold enrichment (6-mer frequency, TF over GST control)	1.11 fold enrichment (6-mer frequency, TF over GST control)	1.28 fold enrichment (6-mer frequency, TF over GST control)	1.15 fold enrichment (6-mer frequency, TF over GST control)	1.19 fold enrichment (6-mer frequency, TF over GST control)
CCCTGC	1.18 fold enrichment (6-mer frequency, TF over GST control)	1.18 fold enrichment (6-mer frequency, TF over GST control)	1.12 fold enrichment (6-mer frequency, TF over GST control)	1.11 fold enrichment (6-mer frequency, TF over GST control)	1.22 fold enrichment (6-mer frequency, TF over GST control)	1.2 fold enrichment (6-mer frequency, TF over GST control)	1.22 fold enrichment (6-mer frequency, TF over GST control)	1.2 fold enrichment (6-mer frequency, TF over GST control)
TCCGGA	2.04 fold enrichment (6-mer frequency, TF over GST control)	2.42 fold enrichment (6-mer frequency, TF over GST control)	2.66 fold enrichment (6-mer frequency, TF over GST control)	3.16 fold enrichment (6-mer frequency, TF over GST control)	2.24 fold enrichment (6-mer frequency, TF over GST control)	3.19 fold enrichment (6-mer frequency, TF over GST control)	2.84 fold enrichment (6-mer frequency, TF over GST control)	2.7 fold enrichment (6-mer frequency, TF over GST control)
GGATGT	1.41 fold enrichment (6-mer frequency, TF over GST control)	1.63 fold enrichment (6-mer frequency, TF over GST control)	1.72 fold enrichment (6-mer frequency, TF over GST control)	3.07 fold enrichment (6-mer frequency, TF over GST control)	1.45 fold enrichment (6-mer frequency, TF over GST control)	1.87 fold enrichment (6-mer frequency, TF over GST control)	1.78 fold enrichment (6-mer frequency, TF over GST control)	1.66 fold enrichment (6-mer frequency, TF over GST control)
TACACG	1.06 fold enrichment (6-mer frequency, TF over GST control)	1.03 fold enrichment (6-mer frequency, TF over GST control)	1.11 fold enrichment (6-mer frequency, TF over GST control)	1.18 fold enrichment (6-mer frequency, TF over GST control)	1.15 fold enrichment (6-mer frequency, TF over GST control)	1.13 fold enrichment (6-mer frequency, TF over GST control)	1.08 fold enrichment (6-mer frequency, TF over GST control)	1.07 fold enrichment (6-mer frequency, TF over GST control)
ACGGAA	1.53 fold enrichment (6-mer frequency, TF over GST control)	1.73 fold enrichment (6-mer frequency, TF over GST control)	1.86 fold enrichment (6-mer frequency, TF over GST control)	1.78 fold enrichment (6-mer frequency, TF over GST control)	1.57 fold enrichment (6-mer frequency, TF over GST control)	2.24 fold enrichment (6-mer frequency, TF over GST control)	1.93 fold enrichment (6-mer frequency, TF over GST control)	2.14 fold enrichment (6-mer frequency, TF over GST control)
